A selection: hits, their analogues and other compounds. The true share with any hit is near 19%.
HepG2 tox = qHTS for Inhibitors of TGF-b: Cytotox Counterscreen; 410,000 tested, 0.76% active; HepG2 CAGA-GFP viability, ATP luminescence, 18 h; Potency, µM (titrated, usually from 46.1 µM), inactives show at the highest dose activity change, negative = cytotoxicity, most hits filed as cytotoxic; also: potency is read from the fitted curve at half-maximal effect
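CellTiter-Glo luminescence gave cytotoxicity after 18 hours at 37 degrees C. The cells were HepG2 CAGA-GFP in 1% FBS DMEM, stimulated with 500 pg/mL TGF-beta after compound addition. %Activity was normalised to no-cell wells (complete cell-killing) and DMSO (no toxicity), and curves were fitted and classified.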
DT40 TDP1 CPT = qHTS for Inhibitors of human tyrosyl-DNA phosphodiesterase 1 (TDP1): qHTS in cells in presence of CPT; chicken DT40 Tdp1-/-;hTDP1 cells + 20 nM CPT, ATP luminescence, 48 h; Potency, µM (highest dose often 46.2 µM), without a hit: top-dose activity change, negative = growth inhibition, most hits filed as inhibitors; 420,000 tested, 12% active; also: potency is read from the fitted curve at half-maximal effect; % is scaled to controls: 0 for no effect and ±100 for the full control effect; nearly all actives have a fitted effect of over 55% in size
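Chicken DT40 Tdp1-/- cells complemented with human TDP1, 400 cells/well, exposed to compounds plus 20 nM camptothecin for at least 48 h at 37 C; viability read as ATP content by CellTiter-Glo luminescence.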
IL1B secr inh = qHTS for Inhibitors of Inflammasome Signaling: IL-1-beta AlphaLISA Primary Screen | THP-1 LPS/ATP IL-1B secretion, AlphaLISA, 16 h; stronger effect = lower value | 360,000 tested, 4.7% active | activity change, % at 57.5 µM | AID 743279, 2014; in the data active = activity change below about -50%; inconclusive = mostly about -30% to -49%; also: % is scaled to controls: 0 for no effect and ±100 for the full control effect
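Secreted IL-1B measured by AlphaLISA bead assay after 16 h compound exposure of THP-1 cells; compounds (final up to 57.5 uM) added 1 h before LPS (250 ng/mL) and ATP (1.25 mM) stimulation; lower signal means less secretion.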
TGFb inhibitor = qHTS for Inhibitors of TGF-b; HepG2 CAGA-GFP TGF-b/SMAD3 reporter, GFP fluorescence, 18 h; TGF-beta stimulated, 500 pg/mL final; Potency, µM (titrated, usually from 46.1 µM), for the others: at the top dose activity, negative = inhibition, most hits filed as inhibitors; 410,000 tested, 1.2% active; also: potency is read from the fitted curve at half-maximal effect; % is scaled to controls: 0 for no effect and ±100 for the full control effect; nearly all actives have a fitted effect of over 65% in size
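Smad-responsive CAGA-GFP expression was quantified in HEPG2 cells exposed to compounds and 500 pg/mL final TGF-beta for 18 h at 37 degrees C; unstimulated wells defined full inhibition.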
TDP1 cell noCPT = qHTS for Inhibitors of human tyrosyl-DNA phosphodiesterase 1 (TDP1): qHTS in cells in absence of CPT. DT40 Tdp1-/- hTDP1 cells, no CPT, ATP luminescence, 48 h. Potency, µM (series often up to 46.2 µM), for the others: at the top dose activity change, negative = growth inhibition, actives largely listed as inhibitors. 420,000 tested, 15% active. AID 686978, 2013; also: potency is read from the fitted curve at half-maximal effect; % is scaled to controls: 0 for no effect and ±100 for the full control effect; nearly all actives have a fitted effect of over 55% in size
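No-CPT arm: Tdp1-/-;hTDP1 DT40 cells (400/well) plus compounds, incubated ≥48 hr at 37 °C. Readout CellTiter-Glo luminescence.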
TDP1 block = qHTS Assay for Inhibitors of Tyrosyl-DNA Phosphodiesterase (TDP1). Potency, µM (top dose mostly 130 µM), for the others: top-dose activity change, negative = inhibition, usual class: inhibitors. 350,000 tested, 0.28% active. recombinant TDP1, AlphaScreen DNA substrate cleavage. AID 485290, 2010. Tyrosyl-DNA phosphodiesterase 1 (Homo sapiens), Q9NUW8; also: potency is read from the fitted curve at half-maximal effect; % is scaled to controls: 0 for no effect and ±100 for the full control effect; nearly all actives have a fitted effect of over 40% in size
Target sequence (Q9NUW8 whole entry, looked up): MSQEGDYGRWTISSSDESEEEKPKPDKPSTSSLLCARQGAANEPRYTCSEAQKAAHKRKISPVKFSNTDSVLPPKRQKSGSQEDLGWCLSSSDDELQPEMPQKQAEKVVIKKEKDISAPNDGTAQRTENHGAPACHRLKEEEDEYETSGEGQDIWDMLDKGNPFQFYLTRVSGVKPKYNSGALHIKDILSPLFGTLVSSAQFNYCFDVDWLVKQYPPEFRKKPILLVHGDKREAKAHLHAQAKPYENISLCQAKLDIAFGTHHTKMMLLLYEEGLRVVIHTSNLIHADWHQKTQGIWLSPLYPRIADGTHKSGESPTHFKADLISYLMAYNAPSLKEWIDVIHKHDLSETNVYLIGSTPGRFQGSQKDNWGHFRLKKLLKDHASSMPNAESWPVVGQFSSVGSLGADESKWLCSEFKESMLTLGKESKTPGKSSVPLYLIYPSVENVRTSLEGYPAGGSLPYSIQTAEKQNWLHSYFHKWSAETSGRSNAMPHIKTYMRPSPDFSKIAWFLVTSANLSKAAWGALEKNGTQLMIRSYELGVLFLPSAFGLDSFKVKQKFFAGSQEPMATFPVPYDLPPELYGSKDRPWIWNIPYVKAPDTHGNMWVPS
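Signal: AlphaScreen proximity between streptavidin donor and anti-FITC acceptor beads on intact substrate. Reaction: Tdp1 1 nM, substrate 15 nM final, 5 min RT after 15 min compound preincubation.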
* = called active by the depositor; ? = inconclusive; · = no result shown; ! = not confirmed by another sample; [ ] = another dose, or the depositor's remark. Unless noted, calls follow the shape of the dose curve; as a rule, active = well fitted curve in the direction sought with a large enough effect; inconclusive = small, poorly fitted or top-dose-only effect, or another doubt; inactive = no such curve, though single readings can be large; an effect the other way counts as inactive or inconclusive.

SMILES | HepG2 tox | DT40 TDP1 CPT | IL1B secr inh | TGFb inhibitor | TDP1 cell noCPT | TDP1 block
CN(C)C=C1C(=O)N(C2CCCCC2)C(=O)N(C2CCCCC2)C1=O | 0.8% | 16.4µM* | -6.8 | 32.4% | ? | 2.5%
O=C(c1ccc(Cl)cc1)C1CCCN(Cc2cccc3cccnc23)C1 (stereo not drawn) | -34.0% | 23.1µM* | -50.2* | ? | 16.4µM* | 7.7%
CCOc1nc(NC(C)C)nc(N2CC3CC(C2)c2cccc(=O)n2C3)n1 (stereo not drawn) | 18.3% | 18.4µM* | 15.2 | -0.4% | ? | 5.3%
Cc1oc(-c2ccccc2F)nc1CS(=O)(=O)CC(=O)N1CCN(c2cccc(C(F)(F)F)c2)CC1 | -24.0% | ? | · | ? | ? | 6.4%
COc1ccc(CN2Cc3cc(-c4ccc(OC)cc4)ccc3-n3nncc3C2)cc1 | 0.1% | 20.6µM* | -1.5 | ? | 18.4µM* | ·
O=C(NC(c1cccnc1)C(F)(F)F)c1cnn(-c2nccc(-c3cccs3)n2)c1C1CC1 (stereo not drawn) | · | ? | · | · | 20.6µM* | ·
CCNC(=O)NNC(=O)C1CC(c2cccnc2)=NO1 (stereo not drawn) | 3.4% | 9.0% | 22.7 | -22.7% | -12.1% | 2.7%
CCCCC(C#N)(Cn1cncn1)c1ccc(Cl)cc1 (stereo not drawn) | · | · | · | · | · | 12.1%
C[C@@H]1OC(OC2C(OC3CC[C@@]4(C)C5CC=C6C7CC(C)(C)CC[C@@]7(C(=O)O)CCC6(C)C5(C)CCC4[C@]3(C)CO)OCC(O)C2O)C(O)C(O)C1O (stereo partly drawn) | · | ? | · | · | 16.4µM* | 4.5%[56.1 µM]
CC1=C/C(=N\NC(=S)NCCc2ccccc2)CC(C)(C)C1 | -23.4% | ? | -6.8 | -19.1% | ? | 10.3%
O=C(C1CCN(c2nc3ccc(Br)cc3s2)CC1)N1CCC2(CC1)OCCO2 | -12.1% | 11.6µM* | -28.8 | -0.7% | 11.6µM* | 5.9%
Cc1ccccc1CN1Cc2cnnn2-c2ccccc2C1C#N (stereo not drawn) | -84.7% | 2.59µM* | -102.4* | ? | 2.06µM* | ·
Cc1cc(NC(=O)CCl)on1 | -9.7% | ? | -105.9* | 0.0% | 9.2µM* | 2.5%
O=c1[nH]c(=O)n(-c2ccc(Br)cc2)c(O)c1C=NCCN1CCCCC1 | -39.0% | 24.0% | 3.7 | -16.4% | 2.0% | ·
O=[N+]([O-])c1cc(S(=O)(=O)/N=C(/c2ccccc2)N2CCOCC2)ccc1Cl | -22.4% | ? | ? | ? | ? | 2.6%
CCN(CC)c1ccc(C=NN2CCCCCC2)cc1 | -5.9% | ? | -18.4 | 9.6% | ? | ·
CN(C(=O)Cc1ccc(Cl)c(Cl)c1)[C@H](CN1CCCC1)c1ccccc1 | · | 14.6µM* | · | · | 11.6µM* | 3.7%
CCCCC1(CCCC)C(=O)NC(=Nc2cccc(C)c2)NC1=O | -13.6% | 16.4µM* | -56.1* | ? | 18.4µM* | 5.9%
O=C(CN1CCCCC1)NCC(=O)Nc1ccc(Br)cc1C(=O)c1ccccc1 | -31.0% | 16.4µM* | 22.6 | -24.9% | 18.4µM* | 1.0%
C[C@]12CCC3C(CC[C@]4(O)C[C@@H](O)CC[C@]34C=O)[C@@]1(O)CC[C@@H]2C1=CC(=O)OC1 (stereo partly drawn) | · | 9.44µM* | · | · | 5.96µM* | 4.8%
O=[N+]([O-])c1ccc2nc(N3CCNCC3)ccc2c1 | -49.6% | ? | -52.9* | -3.8% | 20.6µM* | 11.8%[56.1 µM]
O=C(N[C@H]1CP(=O)(Oc2ccccc2)O[C@H](COCc2ccccc2)[C@H]1O)C(Cl)(Cl)Cl (stereo partly drawn) | -2.1% | -4.1% | 2.0 | ? | -25.7% | ·
COc1cc(C)c(C(=O)CC(=O)c2c(C)cc(OC)cc2C)c(C)c1 | -63.3% | 14.6µM* | 130.8 | 5.9% | 11.6µM* | ·
FC(Cl)(Cl)Cl | · | · | · | · | · | 9.3%
COC(=O)C1=C(c2ccccc2OCc2ccccc2)C[C@@H]2CC[C@H]1N2C(=O)NCCOc1ccc(OC)cc1 | -0.2% | ? | 0.0 | -25.5% | ? | 2.6%
SMILES | HepG2 tox | DT40 TDP1 CPT | IL1B secr inh | TGFb inhibitor | TDP1 cell noCPT | TDP1 block
COc1ccccc1OC(C)C(=O)N1CCC(Cc2ccccc2)CC1 (stereo not drawn) | -3.5% | 16.4µM* | -72.4* | ? | ? | 10.2%
CC1(C)S[C@@H]2[C@H](N3C(=O)C(c4ccccc4)NC3(C)C)C(=O)N2[C@H]1C(=O)O (stereo partly drawn) | · | 2.5% | · | · | -12.7% | ·
O=c1c2ccccc2nc(-c2ccccc2Cl)n1-c1cccc(O)c1 | 1.9% | 20.6µM* | -18.6 | -13.0% | ? | ·
COc1c(C)cc(Br)cc1C(=O)Nc1ccc(-c2nc3ncccc3o2)cc1 | -21.8% | 6.51µM* | · | 5.9% | 4.61µM* | 3.2%
Clc1ccc(C(Cl)(Cl)Cl)cc1Cl | · | · | · | · | · | -0.3%
O=C(Nc1ccc(C(=O)O)cc1)Oc1ccc(N(CCCl)CCCl)cc1 | -33.7% | 0.411µM* | 1.4 | 19.8% | 0.731µM* | ·
CN1Cc2ccccc2[C@@H]2c3cccc4[nH]cc(c34)C[C@H]21 | · | 5.17µM* | · | · | 5.8µM* | 13.4%
CC1=C[C@@H]2c3cccc4[nH]cc(c34)C[C@H]2N(C)C1 | -15.4% | ? | -1.5 | 1.1% | ? | 4.9%
Cc1cccc(CCNCc2cc3ccc(C)cc3[nH]c2=O)c1 | -41.7% | 23.1µM* | -12.1 | -0.8% | ? | 3.9%
Cc1nn(CC(C)C)c(Cl)c1C(=O)NC1CCCC1 | 4.2% | 4.3% | -9.6 | -6.7% | 5.4% | ·
CCCCCSc1cc(OC)c(CCNC)cc1OC | 10µM* | 16.4µM* | 0.0 | ? | 16.4µM* | 3.4%
C[C@@H]1Cc2c(Cl)cc(C(=O)N[C@@H](Cc3ccccc3)C(=O)O)c(O)c2C(=O)O1 | · | · | · | · | · | 5.1%
CCOc1cc2[nH]c(=O)n(CCCC(=O)N3CCN(c4cccc(Cl)c4)CC3)c(=O)c2cc1OCC | -9.5% | 5.8µM* | · | -20.7% | 3.26µM* | 2.5%
O=c1[nH]c2ccccc2c(=O)n1-c1ccc(Cl)cc1Cl | -29.4% | 16.4µM* | -8.7 | 15.4% | 18.4µM* | -3.8%

Bioassay records (PubChem BioAssay)
